Source: PubChem BioAssay (several laboratories)
PostGolgi yeast = growth inhibition of a yeast mutant, post-Golgi transport screen; post-Golgi transport phenotypic cell assay; inhibition, % at 10 µM; hit rate 0.9% among 98,000; AID 739;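 further: yeast cells grown in 1536-well plates; yeast grown about 18 h at 30C before absorbance read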
CYP2C9 inh = inhibitors of human CYP2C9; P11712; CYP2C9 Supersomes, luciferin-H conversion, luminescence; inhibition, % at 5 µM; hit rate 20% among 96,000;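 active means blocking of liver enzyme CYP2C9 beyond about 50% at 5 µM, limit read from the data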
Target sequence (P11712 whole entry, looked up): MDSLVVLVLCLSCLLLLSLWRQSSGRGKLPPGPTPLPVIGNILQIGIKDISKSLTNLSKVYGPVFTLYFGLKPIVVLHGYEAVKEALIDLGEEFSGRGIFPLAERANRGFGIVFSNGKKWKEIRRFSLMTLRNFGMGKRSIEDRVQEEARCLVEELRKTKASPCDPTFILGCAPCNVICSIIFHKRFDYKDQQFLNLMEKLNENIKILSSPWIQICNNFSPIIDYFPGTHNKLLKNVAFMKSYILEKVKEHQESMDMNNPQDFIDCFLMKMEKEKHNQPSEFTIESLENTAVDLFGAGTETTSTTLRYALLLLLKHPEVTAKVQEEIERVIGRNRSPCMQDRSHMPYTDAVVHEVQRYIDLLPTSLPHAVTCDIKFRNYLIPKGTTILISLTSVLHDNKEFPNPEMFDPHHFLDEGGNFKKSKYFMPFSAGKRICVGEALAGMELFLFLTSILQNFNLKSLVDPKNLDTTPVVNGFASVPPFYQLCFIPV
CYP2C9 activ = CYP2C9 (human) activation | AID 1024 | activation factor at 5 µM | P11712 | hit rate 1.4% among 96,000 | recombinant CYP2C9, luciferin-H conversion, luminescence; stronger effect = higher value; factor 1 = untreated enzyme, 0 = blocked;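 active means activation factor of 2 or more for CYP2C9 at a 5 µM dose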;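 further: 0 = sulfaphenazole-blocked wells and 1 = vehicle-only wells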
CYP2C19 act = increases human CYP2C19 enzyme activity. recombinant CYP2C19, luciferin-H EGE luminescence; stronger effect = higher value; 0 = fully inhibited enzyme, 1 = untreated enzyme. activation factor at 5 µM. 96,000 tested, under 10 active. AID 1025;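 active means activation factor of at least 2 at 5 µM in the primary screen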;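 further: 0 = wells with 2.5 mM tranylcypromine and 1 = vehicle-only wells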
PostGolgi ctrl = yeast control strain growth, post-Golgi counter-screen. efflux-deficient yeast background strain, growth absorbance A615, 16 h. inhibition, % at 10 µM. hit rate 5% among 98,000. AID 738
CYP2C19 inhib = human CYP2C19 inhibition; hit rate 21% among 96,000; AID 778; inhibition, % at 5 µM; CYP2C19 Supersomes, luciferin-H EGE luminescence, 30 min; P33261;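 active means CYP2C19 inhibition above a set limit at 5 µM in the primary screen, cut at about 50% in these data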;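 further: plate controls were negative control wells for no effect and 2.5 mM tranylcypromine positive control for full effect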
* = called active by the depositor; · = no result given; ! = not confirmed by another sample. The list is not random: actives were taken first. Their share in the collection is about 32%. Unless noted, no stated cut-off is given here; in the data, active means inhibition above about 30%; inactive means the rest.

SMILES | PostGolgi yeast | CYP2C9 inh | CYP2C9 activ | CYP2C19 act | PostGolgi ctrl | CYP2C19 inhib
COCc1nnc(NC(=O)CCc2ccccc2)s1 | -5 | 32 | 0.7 | 0.5 | -3 | 47
CC(Oc1ccc(Cl)cc1Cl)C(=O)N/N=C1\CCCc2ccccc21 (configuration not stated) | -7 | 60* | 0.4 | 0.6 | 15 | 43
CCCN1C(=O)c2cc(C(=O)NCCc3cccc(C)c3)ccc2C1O (configuration not stated) | -2 | 34 | 0.7 | 0.7 | 6 | 27
O=C(O)CCCCCN=C1CCc2ccccc2N1 | 0 | 2 | 1 | 1.1 | 13 | -7
COc1ccc(/C(N)=N/OC(=O)CSc2ccccc2)cc1OC | -4 | 29 | 0.7 | 0.7 | 19 | 28
CCOC(=O)C(CSCC(=O)c1ccc(Br)cc1)NC(=O)OC(C)(C)C (configuration not stated) | -1 | 82* | 0.2 | 0.1 | 1 | 93*
Cc1nn(Cc2c(Cl)cccc2Cl)c(C)c1NC(=O)/C=C/c1cnn(C)c1C | -10 | 19 | 0.8 | 1 | 4 | 3
COc1ccc(CCNC(=O)CSc2nnnn2-c2ccccc2)cc1 | -2 | 78* | 0.2 | 0.2 | 1 | 76*
CCOC(=O)c1nnc(-c2ccccc2)nc1Sc1ccccc1Cl | -2 | 54* | 0.5 | 0.8 | 23 | 20
CCSc1nccc(-c2nn(-c3ccc(C)cc3)ccc2=O)n1 | -5 | 63* | 0.4 | 0.5 | 15 | 46
CCCCNC(=O)C1CC(c2cccc([N+](=O)[O-])c2)=NO1 (configuration not stated) | -1 | -99 | 2* | 1 | 16 | 0
COC(=O)c1ccc(=O)n(Cc2ccc3c(c2)OCO3)c1 | 0 | 40 | 0.6 | 0 | 11 | 98*
Cc1ccccc1-n1nc2c(c1NC(=O)c1c(-c3ccccc3Cl)noc1C)CS(=O)(=O)C2 | 16 | 5 | 0.9 | 1 | 7 | -2
COc1ccc(N2C(=O)CS/C2=C\[N+](=O)[O-])cc1 | 6 | 6 | 0.9 | 0.9 | -2 | 13
COc1cc(/C=C(\C#N)c2nc3c(s2)CCCC3)ccc1O | 5 | 12 | 0.9 | 0.7 | 56* | 32
Cc1cc(Oc2ccccc2)nc(OCC#N)n1 | 2 | 2 | 1 | 0.7 | -5 | 32
O=C(Nc1ccc(Cl)c(Cl)c1)N(CCCN1CCOCC1)Cc1cccs1 | 15 | 84* | 0.2 | 0.1 | 31* | 89*
Cc1cccc(C)c1-n1nnnc1SCSc1nnnn1-c1c(C)cccc1C | 1 | 77* | 0.2 | 0.7 | 14 | 33
O=S(=O)(NCCSc1nc2ccccc2o1)c1ccccc1 | 4 | 73* | 0.3 | 0.1 | 14 | 89*
CC(=O)Nc1c(O)nc(SCC(=O)Nc2nnc(CC(C)C)s2)[nH]c1=O | -6 | · | · | · | 4 | ·
COc1ccc(N=C2S/C(=C\c3cc(C)n(C)c3C)C(=O)N2CC(C)C)cc1 | -11 | 29 | 0.7 | 1 | 11 | 2
CCOC(=O)C1CCCN(c2c(NCCN3CCCCC3C)c(=O)c2=O)C1 (configuration not stated) | -6 | 14 | 0.9 | 1.1 | -2 | -11
CC(NC(=O)Cc1ccc(-c2ccccc2)cc1)c1ccccc1 (configuration not stated) | 13 | 34 | 0.7 | 0.8 | 7 | 22
Cc1cccc(-n2c(SCc3cc(=O)n4ccsc4n3)nc3ccccc32)c1 | 5 | · | · | · | 33* | ·
COc1cc(SC)ccc1C(=O)Nc1ccccc1C#N | 2 | 35 | 0.7 | 0.8 | 7 | 15
SMILES | PostGolgi yeast | CYP2C9 inh | CYP2C9 activ | CYP2C19 act | PostGolgi ctrl | CYP2C19 inhib
CCOCC(=O)Nc1c(C(=O)Nc2ccc(OC)cc2OC)oc2ccccc12 | 5 | 71* | 0.3 | 0.8 | 13 | 22
O=C1C2CC=C(Cl)CC2C(=O)N1CCCCCCN1C(=O)C2CC=C(Cl)CC2C1=O (configuration not stated) | -5 | 82* | 0.2 | 0.3 | 10 | 75*
COc1ccccc1N1CCN(C(=O)CSc2nc(C)cc(=O)[nH]2)CC1 | 3 | 21 | 0.8 | 0.9 | 3 | 9
O=[N+]([O-])c1cc(C(F)(F)F)ccc1NCCc1c[nH]c2ccc(O)cc12 | 29 | 75* | 0.3 | 1 | 55* | 4
Cc1nn(CC#N)c(=O)n1-c1cccc(F)c1 | -3 | -34 | 1.3 | 1.3 | 6 | -30
CN1C(=O)c2cccc3c(S(=O)(=O)NCc4ccco4)ccc1c23 | -6 | 79* | 0.2 | 0.1 | 4 | 94*
CC(Oc1ccc(Cl)cc1Cl)C(=O)NCCN1CCOCC1 (configuration not stated) | 11 | -19 | 1.2 | 0.6 | 3 | 42
CCCN1CCN(CCCNC(=O)c2cc3c(=O)n(C)c4ccccc4c3n2C)CC1 | -1 | 67* | 0.3 | 1.1 | 17 | -14
CCCCn1c(CN2C(=O)c3ccccc3C2=O)nc2ccccc2c1=O | 1 | 28 | 0.7 | 0.9 | 1 | 6
Cc1nc(CS(=O)c2ccccc2)cc(N2CCOCC2)n1 (configuration not stated) | 15 | 9 | 0.9 | 1 | 0 | 4
CCSc1nnc(NC(=O)CSc2nnc(-c3c[nH]c4ccccc34)n2CC)s1 | 2 | 33 | 0.7 | 0.8 | 2 | 19
O=C(NC1CCCC1)C1CCCN(S(=O)(=O)c2cnc[nH]2)C1 (configuration not stated) | -8 | 24 | 0.8 | 0.5 | 4 | 49
C=CCN=C1SCC(=O)N1S(=O)(=O)c1ccccc1 | 16 | 4 | 1 | 0.6 | 0 | 40
O=C(NCCc1ccc(S(=O)(=O)N2CCCC2)cc1)c1cccs1 | 4 | 62* | 0.4 | 0.6 | 2 | 40
CC(=O)NC(=S)Nc1ccc(NC(=O)COc2ccc(Cl)cc2Cl)cc1 | -3 | -16 | 1.2 | 1 | 5 | 3
COC(=O)c1ccccc1NC(=O)Nc1cc(C)cc(C)n1 | 0 | -2 | 1 | 0.9 | 11 | 10
Cc1nc(NCC2CCCO2)nc2c1C(=O)CC(C)(C)C2 (configuration not stated) | 0 | 20 | 0.8 | 0.7 | 3 | 27
Cc1c(Cl)cccc1N1C(=O)CC(N(O)c2ccccc2)C1=O (configuration not stated) | 0 | -156 | 2.6* | 0.1 | 0 | 94*
C/C(=N\NC(=O)c1c(Cl)c(C)nn1C)c1ccc(NC(=O)COc2ccc(Cl)cc2C)cc1 | -1 | 66* | 0.3 | 0.6 | -12 | 42
C=CCc1c(C)nc(SCC(=C)C)[nH]c1=O | 6 | 17 | 0.8 | 0.5 | 5 | 55*
c1ccc(CCn2nnnc2CN2CCCc3ccccc32)cc1 | 2 | 67* | 0.3 | 0 | 14 | 96*
CCc1nnc(NC(=O)C(=O)NCCOC(=O)c2ccccc2Cl)s1 | -2 | 17 | 0.8 | 0.8 | 4 | 18
COCC(=O)Nc1c(C(=O)Nc2ccccc2OC)oc2ccccc12 | 3 | 12 | 0.9 | 1 | 21 | 0
